Results reported in PubChem BioAssay (NCATS).
Records with an inconclusive call do not appear. Active and inactive are the calls of the source. The call rests on the fitted dose curve; in most records, active means well fitted curve in the direction sought with a large enough effect; inconclusive means small, poorly fitted or top-dose-only effect, or another doubt; inactive means no such curve, though single readings can be large; an effect the other way counts as inactive or inconclusive.

What was measured:
HaCat [1] = assay: Cytotoxic Profiling of Annotated Libraries Using Quantitative High-Throughput Screening (AID 1296008); conditions: Five cell lines viability, CellTiter-Glo ATP luminescence, 48-72 h; max response: hits give low values; further: nearly all actives have a fitted effect of over 60% in size; on max response: on the % scale 0 is the no-effect control and ±100 the full control effect
Procedure, shortened: (§1)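 Cells exposed to compounds for 48 or 72 hr at 37 degrees Celsius. Viability read as ATP-coupled luminescence with CellTiter-Glo after 10 min at room temperature.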

KB-3-1 = assay: as above; conditions: Five cell lines viability, CellTiter-Glo ATP luminescence, 48-72 h; max response: hits give low values
Procedure, shortened: as §1

NIH3T3 [2] = assay: as above; conditions: Five cell lines viability, CellTiter-Glo ATP luminescence, 48-72 h; max response: hits give low values
Procedure, shortened: as §1

NIH3T3 [3] = assay: qHTS assay to identify novel small-molecules to repurpose for Merkel cell carcinoma treatment (AID 1296009); conditions: MCC and control cell lines, CellTiter-Glo viability, 72 h; series mostly up to 44.8 µM; further: nearly all actives have a fitted effect of over 60% in size
Procedure, shortened: (§2)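 Cells were treated for 72 hr at 37 degree celsius with compounds in 8- or 11-point dose response. Viability was read by CellTiter-Glo luminescence, normalized to no-cell (cytotoxicity) and DMSO controls.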

C33A = assay: Primary qHTS to identify gynecologic anti-cancer compounds using libraries of approved drugs and bioactive compounds (AID 1345084); conditions: Gynecologic cancer cell panel viability, ATPlite luminescence, 48 h; series mostly up to 57.5 µM; further: on the % scale 0 is the no-effect control and ±100 the full control effect; nearly all actives have a fitted effect of over 55% in size
Procedure, shortened: (§3)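 Five-point cytotoxicity, 48 h drug exposure at 37 C, 5% CO2, on cells seeded 16 h beforehand. ATP content read by ATPlite luminescence.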

CASKI = assay: as above; conditions: Gynecologic cancer cell panel viability, ATPlite luminescence, 48 h; series mostly up to 57.5 µM
Procedure, shortened: as §3

Es-2 = assay: as above; conditions: Gynecologic cancer cell panel viability, ATPlite luminescence, 48 h; series mostly up to 57.5 µM
Procedure, shortened: as §3

Hek293T = assay: as above; conditions: Gynecologic cancer cell panel viability, ATPlite luminescence, 48 h, control line for the selectivity index; series mostly up to 57.5 µM
Procedure, shortened: as §3

JEG-3 = assay: as above; conditions: Gynecologic cancer cell panel viability, ATPlite luminescence, 48 h; series mostly up to 57.5 µM
Procedure, shortened: as §3

PA-1 = assay: as above; conditions: Gynecologic cancer cell panel viability, ATPlite luminescence, 48 h; series mostly up to 57.5 µM
Procedure, shortened: as §3

CAOV3 = assay: as above; conditions: Gynecologic cancer cell panel viability, ATPlite luminescence, 48 h; series mostly up to 57.5 µM
Procedure, shortened: as §3

HeLa = assay: as above; conditions: Gynecologic cancer cell panel viability, ATPlite luminescence, 48 h; series mostly up to 57.5 µM
Procedure, shortened: as §3

OV90 = assay: as above; conditions: Gynecologic cancer cell panel viability, ATPlite luminescence, 48 h; series mostly up to 57.5 µM
Procedure, shortened: as §3

HACAT [4] = assay: qHTS assay to identify novel small-molecules to repurpose for Merkel cell carcinoma treatment (AID 1296009); conditions: MCC and control cell lines, CellTiter-Glo viability, 72 h; at 44.8 µM (top of the series) unless noted; further: nearly all actives have a fitted effect of over 60% in size
Procedure, shortened: as §2

O=C1Cc2c([nH]c3ccc(Br)cc23)-c2ncccc2N1
inactive: max response (HaCat [1]) 2.65% | max response (KB-3-1) 2.04% | outcome (NIH3T3 [2]) | Potency (NIH3T3 [3]) | Potency (C33A) | Potency (CASKI) | Potency (Es-2) | Potency (Hek293T) | Potency (JEG-3) | Potency (PA-1)

NS(=O)(=O)Nc1ncnc(OCCOc2ncc(Br)cn2)c1-c1ccc(Br)cc1
inactive: max response (HaCat [1]) -23.8% | max response (KB-3-1) 6.63% | max response (NIH3T3 [2]) -5.35% | Potency (C33A) | Potency (CAOV3) | Potency (CASKI) | Potency (Es-2) | Potency (HeLa) | Potency (Hek293T) | Potency (JEG-3) | Potency (OV90) | Potency (PA-1)

C=C1C(=O)OC2C1CCC1(C)C(O)CCC(=C)C21 (configuration not stated)
inactive: outcome (HaCat [1]) | max response (KB-3-1) 7.7% | max response (NIH3T3 [2]) -19.9% | outcome (HACAT [4]) | Potency (C33A) | Potency (CAOV3) | Potency (CASKI) | Potency (Es-2) | Potency (HeLa) | Potency (Hek293T) | Potency (JEG-3) | Potency (OV90) | Potency (PA-1)

C=C1/C(=C/C=C2\CCC[C@@]3(C)C2CCC3[C@H](C)/C=C/[C@@H](O)C2CC2)C[C@@H](O)C[C@@H]1O (some centres not stated)
inactive: max response (HaCat [1]) -20.3% | max response (KB-3-1) -9.38% | max response (NIH3T3 [2]) -32.1% | Potency (C33A) | Potency (CAOV3) | Potency (CASKI) | Potency (Es-2) | Potency (HeLa) | Potency (Hek293T) | Potency (JEG-3) | Potency (OV90) | Potency (PA-1)

Fc1ccc(-c2cncc(CN3CCN(c4cccc5c4OCCO5)CC3)c2)cc1
inactive: outcome (HaCat [1]) | max response (KB-3-1) -10.8% | max response (NIH3T3 [2]) -12.4% | outcome (HACAT [4]) | Potency (C33A) | Potency (CAOV3) | Potency (CASKI) | Potency (Es-2) | Potency (HeLa) | Potency (Hek293T) | Potency (JEG-3) | Potency (OV90) | Potency (PA-1)

CCC(=O)N1CCOc2c(cc(-c3ccc(OC)c(OC)c3)cc2OC[C@H]2CCCN(C)C2)C1
inactive: max response (HaCat [1]) 3.21% | max response (KB-3-1) -9.43% | outcome (NIH3T3 [2]) | Potency (NIH3T3 [3]) | Potency (C33A) | Potency (CAOV3) | Potency (CASKI) | Potency (Es-2) | Potency (HeLa) | Potency (Hek293T) | Potency (JEG-3) | Potency (OV90) | Potency (PA-1)

C=C1C(=O)O[C@@H]2C=C(COC(C)=O)CC/C=C(\CO)CC[C@@H]12
inactive: outcome (HaCat [1]) | max response (KB-3-1) 7.74% | max response (NIH3T3 [2]) -6.09% | outcome (HACAT [4]) | Potency (C33A) | Potency (CASKI) | Potency (Es-2) | Potency (HeLa) | Potency (Hek293T) | Potency (JEG-3) | Potency (OV90) | Potency (PA-1)

Cc1nc(C#Cc2ccnc(Cl)c2)c(C)n1-c1ccc(OC(F)(F)F)cc1
inactive: outcome (HaCat [1]) | max response (KB-3-1) -15.3% | max response (NIH3T3 [2]) -27.8% | outcome (HACAT [4]) | Potency (C33A) | Potency (CAOV3) | Potency (CASKI) | Potency (Es-2) | Potency (HeLa) | Potency (Hek293T) | Potency (JEG-3) | Potency (OV90) | Potency (PA-1)

COc1c(C(O)CC(C)C)ccc2c1C(=O)OCc1cc(C)cc(O)c1O2 (configuration not stated)
inactive: max response (HaCat [1]) 0.403% | max response (KB-3-1) -22.7% | max response (NIH3T3 [2]) -2.04% | Potency (C33A) | Potency (CAOV3) | Potency (CASKI) | Potency (Es-2) | Potency (HeLa) | Potency (Hek293T) | Potency (JEG-3) | Potency (OV90) | Potency (PA-1)

CCCCOc1ccc(S(=O)(=O)n2c(C)nc3ccccc32)cc1
inactive: max response (HaCat [1]) 3.36% | max response (KB-3-1) -24.1% | max response (NIH3T3 [2]) -1.64% | Potency (C33A) | Potency (CAOV3) | Potency (CASKI) | Potency (Es-2) | Potency (HeLa) | Potency (Hek293T) | Potency (JEG-3) | Potency (OV90) | Potency (PA-1)

CCOc1ccc(-n2c(C(C)N(Cc3cccnc3)C(=O)Cc3ccc(F)c(C(F)(F)F)c3)nc3ncccc3c2=O)cc1 (configuration not stated)
inactive: max response (HaCat [1]) -10.9% | outcome (KB-3-1) | max response (NIH3T3 [2]) 2.59% | Potency (C33A) | Potency (CAOV3) | Potency (CASKI) | Potency (Es-2) | Potency (HeLa) | Potency (Hek293T) | Potency (JEG-3) | Potency (OV90) | Potency (PA-1)

O=S(=O)(Nc1ccccc1N1CCCCC1)c1ccc(Cl)s1
inactive: max response (HaCat [1]) -19.5% | max response (KB-3-1) -15.2% | max response (NIH3T3 [2]) -6.22% | Potency (C33A) | Potency (CAOV3) | Potency (CASKI) | Potency (Es-2) | Potency (HeLa) | Potency (Hek293T) | Potency (JEG-3) | Potency (PA-1)

COc1cc(C(=O)NCC2(N(C)C)CCCC2)cc(OC)c1OCc1ccccc1
inactive: max response (HaCat [1]) 3.73% | max response (KB-3-1) 3.26% | max response (NIH3T3 [2]) -9.79% | Potency (C33A) | Potency (CAOV3) | Potency (CASKI) | Potency (Es-2) | Potency (HeLa) | Potency (Hek293T) | Potency (JEG-3) | Potency (OV90) | Potency (PA-1)
